# Results as given in PubChem BioAssay (NCI).
# Compounds without any hit were thinned out: in the full panel of roughly 79,000, 15% have a hit. A number with no mark means an inactive call. Active and inactive are the calls of the source. Cut-off read from the data, not from the text of the source: active = growth inhibition above about 70%; inactive = the rest.
# Tests used:
# [1] = NCI Yeast Anticancer Drug Screen. Data for the rad52 strain (AID 147);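 note: 0% = growth of vehicle-treated control cultures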; settings: S. cerevisiae rad52 mutant growth inhibition, stronger effect = higher value
# Method in brief: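 Screen used a yeast mutant impaired in DNA repair. After compound exposure, growth was measured. Values reflect inhibition compared with vehicle-treated cells.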
# [2] = NCI Yeast Anticancer Drug Screen. Data for the wt1 strain (AID 149);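 note: 0% = growth of vehicle-treated wt1 cultures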; settings: S. cerevisiae wt1 strain (SPY 50644) growth inhibition, stronger effect = higher value
# Method in brief: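 wt1 strain grown with compound or vehicle; inhibition taken from the growth difference.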
# [3] = NCI Yeast Anticancer Drug Screen. Data for the rad50EPP+ strain (AID 151);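 note: 0% = growth of vehicle-treated control cultures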; settings: S. cerevisiae rad50 mutant strain, stronger effect = higher value
# Method in brief: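 Exposing the rad50EPP+ strain to each compound, growth was compared with vehicle-only cultures to give inhibition.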
# [4] = NCI Yeast Anticancer Drug Screen. Data for the mgt1 strain (AID 153); settings: S. cerevisiae mgt1 mutant growth inhibition, stronger effect = higher value
# Method in brief: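 Genetically defined yeast (mgt1) treated with compound; inhibition of growth expressed against vehicle-treated controls.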
# [5] = NCI Yeast Anticancer Drug Screen. Data for the rad50 strain (AID 155);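 note: 0% = growth of vehicle-only cultures of the same strain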; settings: S. cerevisiae rad50 strain growth inhibition, stronger effect = higher value
# Method in brief: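 DNA repair mutant yeast, compound exposure, growth read-out; inhibition is taken relative to vehicle.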
# [6] = NCI Yeast Anticancer Drug Screen. Data for the mec2-1 strain (AID 157); settings: S. cerevisiae mec2-1 strain, stronger effect = higher value
# Method in brief: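 Readout is yeast growth inhibition, normalised to vehicle-treated controls, in the mec2-1 strain exposed to compound.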
# [7] = NCI Yeast Anticancer Drug Screen. Data for the rad14 strain (AID 159);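 note: 0% = growth of vehicle-treated control cultures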; settings: S. cerevisiae rad14 strain growth inhibition, stronger effect = higher value
# Method in brief: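 DNA repair-defective yeast, compound-exposed; % growth inhibition derived by comparison with vehicle-treated controls.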
# [8] = NCI Yeast Anticancer Drug Screen. Data for the sgs1 mgt1 strain (AID 161);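 note: 0% = growth of cultures given vehicle only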; settings: S. cerevisiae sgs1 mgt1 strain, stronger effect = higher value
# Method in brief: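 Growth of a repair-deficient yeast mutant was monitored after compound treatment and expressed as inhibition relative to vehicle-treated cultures.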
# [9] = NCI Yeast Anticancer Drug Screen. Data for the CLN2oe strain (AID 163);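 note: 0% = growth of vehicle-only control cultures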; settings: S. cerevisiae CLN2oe strain, stronger effect = higher value
# Method in brief: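 Values reflect how much compound exposure reduced yeast growth, referenced to vehicle-exposed cells. Assay organism is a strain with a defined genetic change affecting cell-cycle control.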
# [10] = NCI Yeast Anticancer Drug Screen. Data for the cln2 rad14 strain (AID 165);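 note: 0% = growth equal to vehicle treated cultures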; settings: S. cerevisiae cln2 rad14 strain, stronger effect = higher value
# Method in brief: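 Relative to vehicle controls, growth inhibition of compound-treated cln2 rad14 yeast was recorded.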
# [11] = NCI Yeast Anticancer Drug Screen. Data for the bub3 strain (AID 167); settings: S. cerevisiae bub3 mutant strain, stronger effect = higher value
# Method in brief: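 In this screen, a yeast mutant lacking normal mitotic checkpoint function is challenged with compound. Relative growth versus vehicle gives the inhibition value.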
# [12] = NCI Yeast Anticancer Drug Screen. Data for the wt2 strain (AID 169);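 note: 0% = growth of vehicle-treated yeast cultures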; settings: S. cerevisiae wt2 strain growth inhibition, stronger effect = higher value
# Method in brief: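 Values express reduction in yeast growth under compound treatment, referenced to vehicle-treated cells.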
# [13] = NCI Yeast Anticancer Drug Screen. Data for the mlh1 strain (AID 171);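 note: 0% = growth of vehicle-treated control cultures of the same strain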; settings: S. cerevisiae mlh1 strain growth inhibition, stronger effect = higher value
# Method in brief: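 Steps: expose the defined-mutant yeast strain to compound; expose a parallel culture to vehicle; measure growth; express compound effect as inhibition relative to the vehicle culture.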
# [14] = NCI Yeast Anticancer Drug Screen. Data for the sgs1 strain (AID 173);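 note: 0% = growth of vehicle-only control cultures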; settings: S. cerevisiae sgs1 mutant, stronger effect = higher value
# Method in brief: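 Treat defined-mutant yeast with compound; measure growth; calculate inhibition relative to vehicle-treated cells.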
# [15] = NCI Yeast Anticancer Drug Screen. Data for the mlh1 rad18 strain (AID 175); settings: S. cerevisiae mlh1 rad18 strain growth inhibition, stronger effect = higher value
# Method in brief: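 Test agents were incubated with a yeast strain of defined genotype (DNA damage repair defect). Inhibition of growth was derived by comparison with vehicle-exposed cultures.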
# [16] = NCI Yeast Anticancer Drug Screen. Data for the rad18 strain (AID 177); settings: S. cerevisiae rad18 mutant growth inhibition, stronger effect = higher value
# Method in brief: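 A genetically defined yeast mutant impaired in DNA damage repair was treated with test compounds, then its growth was measured against cultures receiving vehicle alone.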
# [17] = at 5.0 µM (retest, dose inferred, filed as 0.5)
# [18] = at 50.0 µM (retest, dose inferred, filed as 5.0)
structure (smiles),measurement,setting,value
Cc1ccccc1N=C(NO)c1ccccc1,growth inhibition,[1]; at 1.2 µM,10%
same,growth inhibition,[1]; at 3.7 µM,9%
same,growth inhibition,[1]; at 11.0 µM,22%
same,growth inhibition,[1]; at 33.0 µM,60%
same,growth inhibition,[1]; at 100.0 µM,97% (active)
same,growth inhibition,[2]; at 1.2 µM,0%
same,growth inhibition,[2]; at 3.7 µM,-4%
same,growth inhibition,[2]; at 11.0 µM,-6%
same,growth inhibition,[2]; at 33.0 µM,9%
same,growth inhibition,[2]; at 100.0 µM,93% (active)
same,growth inhibition,[3]; at 1.2 µM,1%
same,growth inhibition,[3]; at 3.7 µM,6%
same,growth inhibition,[3]; at 11.0 µM,15%
same,growth inhibition,[3]; at 33.0 µM,42%
same,growth inhibition,[3]; at 100.0 µM,67%
same,growth inhibition,[4]; at 1.2 µM,0%
same,growth inhibition,[4]; at 3.7 µM,-4%
same,growth inhibition,[4]; at 11.0 µM,-4%
same,growth inhibition,[4]; at 33.0 µM,30%
same,growth inhibition,[4]; at 100.0 µM,95% (active)
same,growth inhibition,[5]; at 1.2 µM,8%
same,growth inhibition,[5]; at 3.7 µM,15%
same,growth inhibition,[5]; [17],-141%
same,growth inhibition,[5]; at 11.0 µM,31%
same,growth inhibition,[5]; at 33.0 µM,59%
same,growth inhibition,[5]; [18],33%
same,growth inhibition,[5]; at 50.0 µM,90.6% (active)
same,growth inhibition,[5]; at 100.0 µM,97% (active)
same,growth inhibition,[6]; at 1.2 µM,1%
same,growth inhibition,[6]; at 3.7 µM,0%
same,growth inhibition,[6]; [17],-44%
same,growth inhibition,[6]; at 11.0 µM,-5%
same,growth inhibition,[6]; at 33.0 µM,49%
same,growth inhibition,[6]; [18],14%
same,growth inhibition,[6]; at 50.0 µM,82.8% (active)
same,growth inhibition,[6]; at 100.0 µM,97% (active)
same,growth inhibition,[7]; at 1.2 µM,0%
same,growth inhibition,[7]; at 3.7 µM,-4%
same,growth inhibition,[7]; at 11.0 µM,6%
same,growth inhibition,[7]; at 33.0 µM,29%
same,growth inhibition,[7]; at 100.0 µM,96% (active)
same,growth inhibition,[8]; [17],-61%
same,growth inhibition,[8]; [18],49%
same,growth inhibition,[8]; at 50.0 µM,80% (active)
same,growth inhibition,[9]; at 1.2 µM,-3%
same,growth inhibition,[9]; at 3.7 µM,-5%
same,growth inhibition,[9]; at 11.0 µM,-2%
same,growth inhibition,[9]; at 33.0 µM,20%
same,growth inhibition,[9]; at 100.0 µM,95% (active)
same,growth inhibition,[10]; [17],-56%
same,growth inhibition,[10]; [18],20%
same,growth inhibition,[10]; at 50.0 µM,74.2% (active)
same,growth inhibition,[11]; at 1.2 µM,3%
same,growth inhibition,[11]; at 3.7 µM,-1%
same,growth inhibition,[11]; [17],-67%
same,growth inhibition,[11]; at 11.0 µM,-5%
same,growth inhibition,[11]; at 33.0 µM,5%
same,growth inhibition,[11]; [18],37%
same,growth inhibition,[11]; at 50.0 µM,76.8% (active)
same,growth inhibition,[11]; at 100.0 µM,94% (active)
same,growth inhibition,[12]; at 1.2 µM,-3%
same,growth inhibition,[12]; at 3.7 µM,-3%
same,growth inhibition,[12]; at 11.0 µM,-4%
same,growth inhibition,[12]; at 33.0 µM,20%
same,growth inhibition,[12]; at 100.0 µM,94% (active)
same,growth inhibition,[13]; at 1.2 µM,1%
same,growth inhibition,[13]; at 3.7 µM,2%
same,growth inhibition,[13]; at 11.0 µM,2%
same,growth inhibition,[13]; at 33.0 µM,31%
same,growth inhibition,[13]; at 100.0 µM,95% (active)
same,growth inhibition,[14]; at 1.2 µM,1%
same,growth inhibition,[14]; at 3.7 µM,6%
same,growth inhibition,[14]; at 11.0 µM,15%
same,growth inhibition,[14]; at 33.0 µM,62%
same,growth inhibition,[14]; at 100.0 µM,98% (active)
same,growth inhibition,[15]; [17],-122%
same,growth inhibition,[15]; [18],29%
same,growth inhibition,[15]; at 50.0 µM,92.9% (active)
same,growth inhibition,[16]; at 1.2 µM,1%
same,growth inhibition,[16]; at 3.7 µM,2%
same,growth inhibition,[16]; at 11.0 µM,11%
same,growth inhibition,[16]; at 33.0 µM,35%
same,growth inhibition,[16]; at 100.0 µM,96% (active)
C[CH2][Sn]([CH2]C)([O]C(=O)C(N)Cc1ccccc1)[O]C(=O)C(N)Cc1ccccc1 (stereo unspecified),growth inhibition,[1]; at 1.2 µM,1%
same,growth inhibition,[1]; at 3.7 µM,-4%
same,growth inhibition,[1]; at 11.0 µM,2%
same,growth inhibition,[1]; at 33.0 µM,14%
same,growth inhibition,[1]; at 100.0 µM,52%
same,growth inhibition,[2]; at 1.2 µM,1%
same,growth inhibition,[2]; at 3.7 µM,1%
same,growth inhibition,[2]; at 11.0 µM,14%
same,growth inhibition,[2]; at 33.0 µM,19%
same,growth inhibition,[2]; at 100.0 µM,54%
same,growth inhibition,[3]; at 1.2 µM,-13%
same,growth inhibition,[3]; at 3.7 µM,-13%
same,growth inhibition,[3]; at 11.0 µM,9%
same,growth inhibition,[3]; at 33.0 µM,-28%
same,growth inhibition,[3]; at 100.0 µM,-11%
same,growth inhibition,[4]; at 1.2 µM,6%
same,growth inhibition,[4]; at 3.7 µM,-2%
same,growth inhibition,[4]; at 11.0 µM,1%
same,growth inhibition,[4]; at 33.0 µM,23%
same,growth inhibition,[4]; at 100.0 µM,56%
same,growth inhibition,[5]; at 1.2 µM,10%
same,growth inhibition,[5]; at 3.7 µM,3%
same,growth inhibition,[5]; [17],19%
same,growth inhibition,[5]; at 11.0 µM,14%
same,growth inhibition,[5]; at 33.0 µM,15%
same,growth inhibition,[5]; [18],20%
same,growth inhibition,[5]; at 50.0 µM,55.8%
same,growth inhibition,[5]; at 100.0 µM,54%
same,growth inhibition,[6]; at 1.2 µM,3%
same,growth inhibition,[6]; at 3.7 µM,3%
same,growth inhibition,[6]; [17],19%
same,growth inhibition,[6]; at 11.0 µM,0%
same,growth inhibition,[6]; at 33.0 µM,3%
same,growth inhibition,[6]; [18],36%
same,growth inhibition,[6]; at 50.0 µM,70.5% (active)
same,growth inhibition,[6]; at 100.0 µM,49%
same,growth inhibition,[7]; at 1.2 µM,-23%
same,growth inhibition,[7]; at 3.7 µM,-11%
same,growth inhibition,[7]; at 11.0 µM,-17%
same,growth inhibition,[7]; at 33.0 µM,-13%
same,growth inhibition,[7]; at 100.0 µM,7%
same,growth inhibition,[8]; [17],-21%
same,growth inhibition,[8]; [18],59%
same,growth inhibition,[8]; at 50.0 µM,16.1%
same,growth inhibition,[9]; at 1.2 µM,4%
same,growth inhibition,[9]; at 3.7 µM,-1%
same,growth inhibition,[9]; at 11.0 µM,10%
same,growth inhibition,[9]; at 33.0 µM,14%
same,growth inhibition,[9]; at 100.0 µM,36%
same,growth inhibition,[10]; [17],17%
same,growth inhibition,[10]; [18],76% (active)
same,growth inhibition,[10]; at 50.0 µM,61.1%
same,growth inhibition,[11]; at 1.2 µM,-23%
same,growth inhibition,[11]; at 3.7 µM,-25%
same,growth inhibition,[11]; [17],2%
same,growth inhibition,[11]; at 11.0 µM,-39%
same,growth inhibition,[11]; at 33.0 µM,-29%
same,growth inhibition,[11]; [18],74% (active)
same,growth inhibition,[11]; at 50.0 µM,47.7%
same,growth inhibition,[11]; at 100.0 µM,32%
same,growth inhibition,[12]; at 1.2 µM,-15%
same,growth inhibition,[12]; at 3.7 µM,-21%
same,growth inhibition,[12]; at 11.0 µM,-13%
same,growth inhibition,[12]; at 33.0 µM,-2%
same,growth inhibition,[12]; at 100.0 µM,78% (active)
same,growth inhibition,[13]; at 1.2 µM,6%
same,growth inhibition,[13]; at 3.7 µM,-2%
same,growth inhibition,[13]; at 11.0 µM,1%
same,growth inhibition,[13]; at 33.0 µM,23%
same,growth inhibition,[13]; at 100.0 µM,56%
same,growth inhibition,[14]; at 1.2 µM,-8%
same,growth inhibition,[14]; at 3.7 µM,7%
same,growth inhibition,[14]; at 11.0 µM,4%
same,growth inhibition,[14]; at 33.0 µM,0%
same,growth inhibition,[14]; at 100.0 µM,42%
same,growth inhibition,[15]; [17],17%
same,growth inhibition,[15]; [18],23%
same,growth inhibition,[15]; at 50.0 µM,-22.9%
same,growth inhibition,[16]; at 1.2 µM,3%
same,growth inhibition,[16]; at 3.7 µM,2%
same,growth inhibition,[16]; at 11.0 µM,6%
same,growth inhibition,[16]; at 33.0 µM,22%
same,growth inhibition,[16]; at 100.0 µM,65%
